Test: inhibitors of Chlamydomonas gravitaxis, primary screen, whole organism, Chlamydomonas reinhardtii, WT vs cilia-less mutant, absorbance, 96-well (AID 463189);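 note: 0% = wild type cc124 cells in DMSO and 100% = ciliumless bld1 mutant cells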
Details: OD600 absorbance, 2 days, at 10 µM, stronger effect = higher value;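 active = inhibition at or above 50% relative to wild type and mutant plate controls; inactive = inhibition below 50%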

inhibition, inactive:
CN1C2CCC1CC(OC(=O)c1c[nH]c3ccccc13)C2 (stereo unspecified) 11.2%, c1cnc(N2CCN(Cc3ccc4c(c3)OCO4)CC2)nc1 0.952%, COc1cc([C@@H]2c3cc4c(cc3[C@H](O)C3COC(=O)[C@@H]32)OCO4)cc(OC)c1OC (stereo partly specified) 0.089%, COC(=O)[C@@H](N)Cc1ccc(O)c(O)c1 -3.44%, CCOC(=O)c1cnc2c(cnn2CC)c1NN=C(C)C 7.54%, COc1cc2c(c(OC)c1OC)-c1ccc(OC)c(=O)cc1[C@@H](NC(C)=O)CC2 4.38%, CC(C)NC[C@H](O)c1ccc(O)c(O)c1 8.51%, Nc1nc(OCc2ccccc2)c2[nH]cnc2n1 0.83%, NC1CCN(c2cccc(Cl)n2)CC1 -3.28%, O=c1[nH]cc(F)c(=O)[nH]1 2.19%, O=C(O)CP(=O)(O)O 7.76%, CCC1(O)CC2CN(CCc3c([nH]c4ccccc34)[C@@](C(=O)OC)(c3cc4c(cc3OC)N(C)C3[C@]45CCN4CC=C[C@@](CC)([C@@H](OC(C)=O)[C@]3(O)C(=O)OC)[C@H]45)C2)C1 (stereo partly specified) 4.61%, CCCN1C[C@H](CSC)C[C@@H]2c3cccc4[nH]cc(c34)C[C@H]21 5.65%, CN1CCC2(CCN3CCc4c(oc5ccccc45)C3C2)N(C)C1=O (stereo unspecified) -3.27%, NCC(O)c1ccc(O)c(O)c1 (stereo unspecified) -2.37%, Cn1ccc2cc3c(cc21)CCN3C(=O)Nc1cccnc1 9.75%

Source: PubChem BioAssay
